Results as given in PubChem BioAssay (EPA / NIEHS).
Where “and” joins values, the source holds several entries; their conditions need not be identical. Equal values may be shown once. Results filed as inconclusive are left out. The source holds several records for some structures; these can differ, active in one and inactive in another. Calls of active or inactive are those of the source. The calls were made as follows, unless noted: active = hit-call score of the fitted dose curve at least 0.9, where 1 is the maximum; inactive = score below 0.9.

What was measured:
[1] = read-out: Interleukin-8 (IL8), CXCL8 (gene 3576); experiment: BSK_LPS_IL8: BioMAP Diversity Plus: LPS Assay for Interleukin-8 (IL8) Biomarker Activity (AID 2283078); conditions: primary human HUVEC with PBMC; actives raise or lower the signal
Summary of the method: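 Human umbilical vein endothelial cells co-cultured with PBMC were stimulated with LPS; IL-8 levels were measured by ELISA 24 h after chemical dosing. Activity was fitted bidirectionally against DMSO as negative control and baseline.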

[2] = BSK_LPS_SRB: Viability Assessment in the BioMAP Diversity Plus: LPS Assay (AID 2283079); conditions: primary human HUVEC with PBMC;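 also: total protein by sulforhodamine B absorbance as a cytotoxicity measure; measured one day after compound addition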
Summary of the method: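 Human umbilical vein endothelial cells co-cultured with PBMC (LPS system) were dosed for 24 h. Total protein was stained with 0.1% sulforhodamine B after 10% TCA fixation, read at 560 nm, and fitted bidirectionally against DMSO baseline.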

[3] = read-out: Interleukin-1 alpha (IL1a), IL1A (gene 3552); experiment: BSK_LPS_IL1a: BioMAP Diversity Plus: LPS Assay for Interleukin-1 alpha (IL1a) Biomarker Activity (AID 2283080); conditions: primary human HUVEC with PBMC; actives raise or lower the signal
Summary of the method: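 Human umbilical vein endothelial cells co-cultured with peripheral blood mononuclear cells were LPS-stimulated and exposed to test chemicals for 24 h. IL-1 alpha was quantified by ELISA, with bidirectional curve fitting against DMSO as the negative control and baseline.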

[4] = read-out: Monocyte Chemoattractant Protein-1 (MCP1), CCL2 (gene 6347); experiment: BSK_LPS_MCP1: BioMAP Diversity Plus: LPS Assay for Monocyte Chemoattractant Protein-1 (MCP1) Biomarker Activity (AID 2283081); conditions: primary human HUVEC with PBMC; actives raise or lower the signal
Summary of the method: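 HUVEC plus PBMC co-culture (human primary cells, LPS system) exposed to test chemical for 24 h; MCP-1 measured by ELISA. Bidirectional curve fitting against DMSO baseline; parallel SRB total-protein staining flags overt cytotoxicity.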

[5] = BSK_LPS_PGE2: BioMAP Diversity Plus: LPS Assay for Prostaglandin E2 (PGE2) Biomarker Activity (AID 2283082); conditions: primary human HUVEC with PBMC; actives raise or lower the signal
Summary of the method: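 Endpoint derived from bidirectional curve fitting versus DMSO of ELISA-measured PGE2 in LPS-stimulated human primary vascular co-culture (HUVEC with PBMC) harvested at 24 h.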

[6] = read-out: Macrophage colony-stimulating factor (MCSF), CSF1 (gene 1435); experiment: BSK_LPS_MCSF: BioMAP Diversity Plus: LPS Assay for Macrophage colony-stimulating factor (MCSF) Biomarker Activity (AID 2283083); conditions: primary human HUVEC with PBMC; actives raise or lower the signal
Summary of the method: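 Human umbilical vein endothelial cells co-cultured with peripheral blood mononuclear cells were exposed to compound for 24 h. M-CSF levels were measured by ELISA, and bidirectional curve fitting used DMSO as the negative control and baseline.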

[7] = read-out: Tissue Factor, F3 (gene 2152); experiment: BSK_LPS_TissueFactor: BioMAP Diversity Plus: LPS Assay for Tissue Factor Biomarker Activity (AID 2283084); conditions: primary human HUVEC with PBMC; actives raise or lower the signal
Summary of the method: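 Human umbilical vein endothelial cells co-cultured with peripheral blood mononuclear cells were dosed and stimulated with LPS. Cell-surface CD142 was quantified by ELISA at 24 h. Activity was fitted bidirectionally against DMSO baseline.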

[8] = read-out: Tumor necrosis factor (Homo sapiens) (UniProt P01375); experiment: BSK_LPS_TNFa: BioMAP Diversity Plus: LPS Assay for Tumour Necrosis Factor alpha (TNFa) Biomarker Activity (AID 2283085); conditions: primary human HUVEC with PBMC; actives raise or lower the signal
Summary of the method: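 Primary human vascular co-culture of HUVEC and PBMC; TNFa ELISA 24 h after treatment, analysed as increase or decrease relative to DMSO control.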

[9] = read-out: Vascular cell adhesion molecule 1 (VCAM1), VCAM1 (gene 7412); experiment: BSK_LPS_VCAM1: BioMAP Diversity Plus: LPS Assay for Vascular cell adhesion molecule 1 (VCAM1) Biomarker Activity (AID 2283086); conditions: primary human HUVEC with PBMC; actives raise or lower the signal
Summary of the method: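 Primary human vascular co-culture (umbilical vein endothelium plus PBMC) stimulated with LPS received chemical; 24 h later VCAM-1 was read by ELISA. Overt cytotoxicity was assessed by sulforhodamine B staining of parallel cultures at the same time point.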

CD38, CD38 (gene 952) = experiment: BSK_SAg_CD38: BioMAP Diversity Plus: SAg Assay for CD38 Biomarker Activity (AID 2283087); conditions: primary human HUVEC with PBMC; actives raise or lower the signal
Summary of the method: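 Fluorescence ELISA of cell-surface CD38 served as the read-out, with either increase or decrease fitted against DMSO controls. Cells were a human umbilical vein endothelium plus PBMC co-culture under SEB/TSST-1 stimulation, measured 24 h after dosing.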

CD69, CD69 (gene 969) = experiment: BSK_SAg_CD69: BioMAP Diversity Plus: SAg Assay for CD69 Biomarker Activity (AID 2283089); conditions: primary human HUVEC with PBMC; actives raise or lower the signal;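 also: cell surface CD69 protein quantified by ELISA with fluorescence detection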
Summary of the method: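 HUVEC co-cultured with PBMC were dosed with chemical, and CD69 was measured by ELISA with fluorescence read-out 24 h later. Bidirectional curve fitting used DMSO as negative control and activity baseline.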

[10] = read-out: Monocyte Chemoattractant Protein-1 (MCP1), CCL2 (gene 6347); experiment: BSK_SAg_MCP1: BioMAP Diversity Plus: SAg Assay for Monocyte Chemoattractant Protein-1 (MCP1) Biomarker Activity (AID 2283090); conditions: primary human HUVEC with PBMC; actives raise or lower the signal
Summary of the method: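 MCP-1 levels in the endothelial–PBMC SAg co-culture were quantified by ELISA at 24 h post-dosing; both increases and decreases versus DMSO scored. Cytotoxicity monitored by SRB total protein in parallel cultures.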

[11] = read-out: E-selectin (Homo sapiens) (UniProt P16581); experiment: BSK_SAg_Eselectin: BioMAP Diversity Plus: SAg Assay for Eselectin Biomarker Activity (AID 2283091); conditions: primary human HUVEC with PBMC; actives raise or lower the signal
Summary of the method: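 HUVEC co-cultured with PBMC, compound dosed then read at 24 h; E-selectin measured by ELISA. Activity fitted bidirectionally against DMSO as negative control and baseline.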

[12] = read-out: Monokine induced gamma interferon (MIG), CXCL9 (gene 4283); experiment: BSK_SAg_MIG: BioMAP Diversity Plus: SAg Assay for Monokine induced gamma interferon (MIG) Biomarker Activity (AID 2283092); conditions: primary human HUVEC with PBMC; actives raise or lower the signal
Summary of the method: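 HUVEC plus human PBMC co-culture, chemicals dosed and MIG (CXCL9) quantified by ELISA at 24 h. Bidirectional curve fitting against DMSO as negative control and baseline, so both gain and loss of signal count as activity.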

[13] = BSK_SAg_PBMCCytotoxicity: PBMC Cytotoxicity Assessment in the BioMAP Diversity Plus: SAg Assay (AID 2283093); conditions: primary human HUVEC with PBMC;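 also: PBMC superantigen activated with SEB plus TSST-1 one hour after compound addition; PBMC viability measured as Alamar Blue reduction fluorescence at 546/580 nm; fitted both ways against DMSO so a hit may be loss or gain of signal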
Summary of the method: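 Compound added to 75,000 PBMC/well for 1 h; SEB and TSST-1 then added at 20 ng/mL final each; 90 h incubation; Alamar Blue 6 h; read 546/580 nm ex/em. Activity fitted bidirectionally relative to DMSO baseline.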

[14] = read-out: Interleukin-8 (IL8), CXCL8 (gene 3576); experiment: BSK_SAg_IL8: BioMAP Diversity Plus: SAg Assay for Interleukin-8 (IL8) Biomarker Activity (AID 2283094); conditions: primary human HUVEC with PBMC; actives raise or lower the signal
Summary of the method: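 In this co-culture of human umbilical vein endothelium with peripheral blood mononuclear cells, IL-8 is assayed by ELISA at 24 h. DMSO serves as baseline for bidirectional curve fitting.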

[15] = BSK_SAg_Proliferation: Cell Proliferation Assessment in the BioMAP Diversity Plus: SAg Assay (AID 2283095); conditions: primary human HUVEC with PBMC;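 also: relative cell number as total protein by SRB absorbance in sub-confluent culture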
Summary of the method: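 Readout is SRB-stained protein (560 nm) in a primary human HUVEC and PBMC co-culture; sub-confluent cultures are read at 96 h. Activity is fitted bidirectionally using DMSO as baseline.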

[16] = BSK_SAg_SRB: Viability Assessment in the BioMAP Diversity Plus: SAg Assay (AID 2283096); conditions: primary human HUVEC with PBMC;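 also: cells read one day after compound addition; hits may be either gain or loss of signal compared with DMSO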
Summary of the method: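 Total protein by sulforhodamine B staining, 24 h after dosing, in HUVEC–PBMC co-culture; DMSO-referenced bidirectional fitting.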

[17] = TOX21_p53_BLA_p2_viability: Viability Assessment in the Tox21 HCT-116 p53 Agonism Beta-lactamase Assay, Phase 2 (AID 2283591; active = hit-call score of the fitted dose curve at least 0.9, where 1 is the maximum;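 also: compound exposure lasted 16 h at 37 °C; actives lower the ATP signal meaning cytotoxicity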)
Summary of the method: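 Cytotoxicity readout: CellTiter-Glo ATP luminescence, 30 min at room temperature, after the beta-lactamase read. Cells were HCT116 exposed 16 h at 37C to compounds pin-transferred at 217-fold dilution from DMSO stocks.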

[18] = TOX21_p53_BLA_p3_viability: Viability Assessment in the Tox21 HCT-116 p53 Agonism Beta-lactamase Assay, Phase 3 (AID 2283593; active = hit-call score of the fitted dose curve at least 0.9, where 1 is the maximum;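 also: cells exposed to compound for 16 h before reading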)
Summary of the method: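 Cellular ATP was quantified by CellTiter-Glo luminescence, read after 30 min at room temperature. Beforehand, HCT116 cells (4000/well) received compound 5 h post-seeding, 217-fold diluted from DMSO, then incubated 16 h at 37C.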

[19] = TOX21_p53_BLA_p4_viability: Viability Assessment in the Tox21 HCT-116 p53 Agonism Beta-lactamase Assay, Phase 4 (AID 2283597; active = hit-call score of the fitted dose curve at least 0.9, where 1 is the maximum;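 also: hits lower the luminescence signal meaning cytotoxicity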)
Summary of the method: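 HCT116 p53-bla cells (4000/well) rested 5 h at 37C, then received compounds in DMSO (217-fold dilution) for 16 h at 37C, 5% CO2. CellTiter-Glo was added after the CCF4-AM read, and luminescence was read after 30 min at room temperature.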

Measured: AC50

Chain of E-selectin (Homo sapiens) (P16581 whole entry, looked up): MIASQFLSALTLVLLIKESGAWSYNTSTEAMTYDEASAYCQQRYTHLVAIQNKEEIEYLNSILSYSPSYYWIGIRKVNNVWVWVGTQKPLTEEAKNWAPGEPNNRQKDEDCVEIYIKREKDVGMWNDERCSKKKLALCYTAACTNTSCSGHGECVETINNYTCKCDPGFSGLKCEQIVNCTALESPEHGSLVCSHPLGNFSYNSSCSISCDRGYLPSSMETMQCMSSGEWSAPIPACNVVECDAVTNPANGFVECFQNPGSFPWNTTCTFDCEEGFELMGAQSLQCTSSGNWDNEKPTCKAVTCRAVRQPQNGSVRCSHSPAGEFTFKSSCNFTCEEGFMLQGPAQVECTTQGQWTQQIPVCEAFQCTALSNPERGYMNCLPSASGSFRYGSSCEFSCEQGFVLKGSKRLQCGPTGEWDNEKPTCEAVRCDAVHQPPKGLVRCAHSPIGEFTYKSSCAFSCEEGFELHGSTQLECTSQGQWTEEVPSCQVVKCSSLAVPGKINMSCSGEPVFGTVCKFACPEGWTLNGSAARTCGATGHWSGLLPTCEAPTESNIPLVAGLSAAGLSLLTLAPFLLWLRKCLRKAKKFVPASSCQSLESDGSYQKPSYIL
Chain of Tumor necrosis factor (Homo sapiens) (P01375 whole entry, looked up): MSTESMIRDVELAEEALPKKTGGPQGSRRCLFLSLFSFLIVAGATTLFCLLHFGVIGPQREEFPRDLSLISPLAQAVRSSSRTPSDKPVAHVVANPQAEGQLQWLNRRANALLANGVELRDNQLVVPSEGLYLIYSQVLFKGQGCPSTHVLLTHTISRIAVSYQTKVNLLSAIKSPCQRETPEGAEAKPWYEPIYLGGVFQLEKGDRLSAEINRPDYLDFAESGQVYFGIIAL

[Cd+2].[Cl-].[Cl-]
active: [6] 19.5 µM and 31.2 µM | [8] 33 µM | [9] 30 µM and 35.9 µM | CD38, CD38 (gene 952) 35.3 µM and 15.6 µM | CD69, CD69 (gene 969) 32.4 µM and 30.4 µM | [10] 33 µM and 34.4 µM | [11] 32.2 µM and 30.2 µM | [13] 20 µM and 30.4 µM | [14] 34.9 µM and 31.4 µM | [15] 14 µM and 13.4 µM | [17] 67.9 µM and 68.1 µM | [18] 69.2 µM | [19] 68.6 µM
inactive: [1] | [2] | [3] | [4] | [5] | [7] | [8] | [12] | [16] | [18]
